High-throughput results as filed in PubChem.
A selection follows.
aSyn 5UTR act: Activators via SNCA 5'UTR binding, MLPCN | 300,000 tested, 7.1% active | activity score, % (tested at 7.5 µM), hits read low | alpha-synuclein 5'UTR reporter, activators screen | AID 1814; in the data active means activity score below about -60%
* marks the source's active call; other numbers are inactive results.

`Fc1ccc(N/N=C/c2cccnc2)c(F)c1` gave aSyn 5UTR act -114*.
Screening Cc1sc(NC(=O)COc2ccccc2)c(C#N)c1C returned aSyn 5UTR act -91*.
Screening Cn1ccc(NC(=O)Nc2ccc(Cl)cc2Cl)n1 returned aSyn 5UTR act -112*.
For O=c1[nH]cccc1-c1nc2ccccc2[nH]1 the results were aSyn 5UTR act -132*.
C=CCS/C(N)=N\N=C\c1c(O)ccc2ccccc12 was read as aSyn 5UTR act -195*.
Cc1ccc(C2(C)NC(=O)N(CC(=O)Nc3nc(-c4ccccn4)cs3)C2=O)cc1 (centres undefined) was read as aSyn 5UTR act 80.
Screening Cc1nc(NC(=O)c2cccc(Cl)c2)sc1C(=O)N1CCCCC1 returned aSyn 5UTR act -138*.
For COc1ccc(N=C2O/C(=C/c3sc(=S)n(CC4CCCO4)c3O)N=C2C#N)cc1 (centres undefined) the results were aSyn 5UTR act -101*.
For CCOc1ccc(N(CC(=O)Nc2ccccc2OC)S(=O)(=O)c2ccccc2)cc1 the results were aSyn 5UTR act 123.
`COc1ccc(C(=O)/C=C/c2ccccc2)c(O)c1` gave aSyn 5UTR act -111*.
Cc1ccc(CNC(=O)Nc2ccc(C)cc2)cc1 was read as aSyn 5UTR act -75*.
For O=C(Nc1nnc(Cc2ccccc2)s1)c1cccs1 the results were aSyn 5UTR act -128*.
COc1ccc(C(=O)NCCSc2ccccc2)cc1OC was read as aSyn 5UTR act -129*.
For Clc1ccc(/C=N/NC(=Nc2ccccc2)c2ccccn2)c(Cl)c1 the results were aSyn 5UTR act -82*.
Screening COc1cccc(NC(=S)Nc2ccc(Br)cc2Cl)c1 returned aSyn 5UTR act -93*.
For CCOc1ccc(C(=O)CSCCC(=O)O)cc1 the results were aSyn 5UTR act 68.
For COCc1cc(=O)n2[nH]c(-c3cccc(Br)c3)cc2n1 the results were aSyn 5UTR act -75*.
For CCOC(=O)C1(Cc2cccc(OC)c2)CCCN(C(=O)CCc2cccnc2)C1 (centres undefined) the results were aSyn 5UTR act -133*.
O=C(c1ccc(-c2cccc(C(F)(F)F)c2)o1)N1CCOCC1 was read as aSyn 5UTR act -71*.
`Cc1nc2ccccc2c(=O)n1/N=C/c1ccccc1Cl` gave aSyn 5UTR act -91*.
For Cc1ccccc1Nc1nnc(SCC(=O)NC(=O)Nc2ccc3c(c2)OCCO3)s1 the results were aSyn 5UTR act -86*.
For COc1cccc(C(=O)CSc2nccn2C)c1 the results were aSyn 5UTR act -84*.
`COC(=O)Nc1nnc(/C=C/c2ccc(OC)cc2)s1` gave aSyn 5UTR act -109*.
`CCc1ccc(OCC(=O)O/N=C(\N)c2ccccn2)cc1` gave aSyn 5UTR act -91*.
COc1ccc(OCc2cc(C(=O)NCc3cccc(C)n3)no2)c(Cl)c1 was read as aSyn 5UTR act -65*.
Screening O=C(Cc1cccs1)N/N=C/C=C/c1ccccc1[N+](=O)[O-] returned aSyn 5UTR act -99*.
Screening O=[n+]1cc(-c2cc3ccccc3o2)n([O-])c2c1CCCC2 returned aSyn 5UTR act -91*.
Screening Cc1cccc(C(=O)NC2=NCCS2)c1 returned aSyn 5UTR act -56*.
For Cc1ccc(NC(=O)COc2ccc(Br)cc2C)cc1 the results were aSyn 5UTR act -102*.
`N#C/C(=C\c1cccs1)Sc1nc2ccccc2s1` gave aSyn 5UTR act -68*.
CCCc1c(C(=O)N/N=C/c2ccc(OC)c(OCc3ccccc3)c2)nnn1-c1nonc1N was read as aSyn 5UTR act -95*.
Screening Cc1ccc(S(=O)(=O)N(C)CC(=O)N/N=C/c2ccc(C)o2)cc1 returned aSyn 5UTR act 46.
For Clc1ccc(-c2nnn(Cc3nc4ccccc4s3)n2)cc1 the results were aSyn 5UTR act -138*.
COc1ccc2nc(-n3c(C)ccc3C)sc2c1 was read as aSyn 5UTR act -62*.
For COc1cc(Cl)ccc1OCc1cc(C(=O)N(C)CCc2cnn(C)c2)no1 the results were aSyn 5UTR act -91*.
COc1ccc(C2CC(c3cccs3)=NN2c2nc(-c3ccccc3)cs2)cc1OC (centres undefined) was read as aSyn 5UTR act -64*.
Screening O=C1C=C(N2CCCCCC2)C(=O)N1c1ccc(Cl)cc1 returned aSyn 5UTR act -171*.
Screening COc1ccc(Nc2nc(-c3ccc4c(c3)NC(=O)CO4)cs2)cc1 returned aSyn 5UTR act -110*.
For Nc1cccc2nc3ccccc3cc12 the results were aSyn 5UTR act 101.
For CCn1c(C)nc2cc(C(=O)NNC(=S)Nc3ccccc3OC)ccc21 the results were aSyn 5UTR act -74*.
O=C(N/N=C/c1ccc(OC(=O)c2ccco2)cc1)c1ccccn1 was read as aSyn 5UTR act -123*.
Screening COc1ccc(OCc2cc(C(=O)NC(C)Cn3cncn3)no2)c(Cl)c1 (centres undefined) returned aSyn 5UTR act -62*.
For COc1ccccc1N=Nc1[nH]c2ccc(C)cc2c1O the results were aSyn 5UTR act -169*.
For COc1ccc(-c2csc(NC(=O)C3=NN(c4ccccc4)C(=O)CC3)n2)cc1 the results were aSyn 5UTR act -86*.
For O=[N+]([O-])c1cccc(/C=C/c2ccccn2)c1 the results were aSyn 5UTR act -141*.
`Cc1cccc(/C(N)=N/OC(=O)c2ccc3c(c2)OCO3)c1` gave aSyn 5UTR act -116*.
`O=C1c2ccccc2S(=O)(=O)N1CC1CC(c2ccc(Cl)cc2)=NO1` (centres undefined) gave aSyn 5UTR act -197*.
`CC(Oc1ccccc1)C(=O)NC1=NCCS1` (centres undefined) gave aSyn 5UTR act -108*.
Cc1ccc(NC(=O)c2cnc3ccccc3n2)cc1C was read as aSyn 5UTR act -96*.
CSc1cccc(NC(=O)c2ccco2)c1 was read as aSyn 5UTR act -75*.
For CC(=O)Nc1ccc2oc(-c3cc(F)c(F)cc3Cl)nc2c1 the results were aSyn 5UTR act 61.
`COc1cc2c(cc1NC(=O)Nc1ccccc1)oc1ccccc12` gave aSyn 5UTR act -67*.
For O=C(NC(=S)Nc1ccc(N2CCCCC2)c(Cl)c1)c1cccs1 the results were aSyn 5UTR act -110*.
Screening COc1ccc(-c2nc(C#N)c(NCC3CCCO3)o2)cc1OC (centres undefined) returned aSyn 5UTR act -74*.
`CCN(CC)Cc1ccc(NC(=O)c2sc3cc(Cl)ccc3c2Cl)cc1` gave aSyn 5UTR act 104.
For O=[N+]([O-])c1nn(-c2ccc3c(c2)OCCO3)n(O)c1=NCc1ccc(F)cc1 the results were aSyn 5UTR act -124*.
Cc1ccc(C2/C(=C(/O)c3cnn(-c4ccccc4)c3C)C(=O)C(=O)N2CCN2CCOCC2)o1 (centres undefined) was read as aSyn 5UTR act -121*.
For CC1(C)N=C(N)N=C(N)N1c1ccc(Oc2ccc(Cl)cc2)c(Cl)c1 the results were aSyn 5UTR act 85.
O=C(NC1CCCCCCC1)c1ccc(Br)cc1 was read as aSyn 5UTR act -92*.
For Cc1cc(O)c(C(=O)/C=C/c2ccccc2)c(=O)o1 the results were aSyn 5UTR act -103*.
`Cc1cccc(C)c1OCC(=O)N/N=C/c1ccc2c(c1)OCO2` gave aSyn 5UTR act -85*.
Screening NC(=O)CSc1nc2cccnc2n1-c1ccc(F)cc1 returned aSyn 5UTR act 52.
Brc1ccc(COc2cccc3cccnc23)cc1 was read as aSyn 5UTR act -81*.
`c1ccc(-c2nnc(-c3ccccn3)nc2NC2CCCCC2)cc1` gave aSyn 5UTR act 101.
`Cc1ccc(C(=O)CSc2nnc(C(C)C)n2C)cc1C` gave aSyn 5UTR act -75*.
Cc1ccc(/C=N\NC(=O)c2csnn2)cc1 was read as aSyn 5UTR act -69*.
CSc1ccc(/C=N/NC(=O)c2ccccc2Cl)cc1 was read as aSyn 5UTR act -109*.
